# TTR transcr act = TTR transcription activators in neuroblastoma reporter cells, primary screen, cell-based, luminescence, SH-SY5Y, TTR promoter Gaussia luciferase; 100% = recombinant luciferase protein wells; activation, % at 16.7 µM; 1.3% of 92,000 active;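 active = activation above the mean of all tested compounds plus 3 SD, cut at about 9.5% in these data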;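 note: cells exposed to compounds for one day before reading; 0% = median of all test compound wells on the plate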
# HuH7 TTR inh = TTR promoter reporter inhibitors in hepatoma cells, counter-screen for TTR transcription activator project, cell-based, luminescence, HuH7 hepatoma; inhibition, % at 16.7 µM; AID 1117279, 2014; shares compounds with TTR transcr act; 4% of 1,100 active; HuH7 TTR promoter-Gaussia luciferase reporter;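 active = average inhibition above the solvent-only control wells' mean plus 3 SD, cut at about 15% in these data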;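 note: 0% = cells with DMSO only and 100% = cells with inhibitor control FD; inhibitors lower well luminescence so higher value means more inhibition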
# TTR up confirm = TTR transcription activators, retest, confirmation, cell-based, luminescence, SH-SY5Y, triplicate | shares compounds with TTR transcr act | SHSY5Y TTR promoter Gaussia luciferase; 100% = purified Lucia enzyme wells, no cells | activation, % at 16.7 µM | 1,100 tested, under 10 active | AID 1117280, 2014;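 active = mean activation above a set limit taken from the earlier primary screen, cut at about 11% in these data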;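 note: 0% = DMSO-treated cells and 100% = recombinant Lucia luciferase without cells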
# * = called active by the depositor. The full list was thinned out, with hits kept by preference.
SMILES,TTR transcr act,others
C/C(=N\Nc1nc2ccccc2s1)c1ccc2c(c1)OCO2,11*,HuH7 TTR inh=11;TTR up confirm=1
S=c1[nH]c2cc(Cl)ccc2s1,9,
CC1CCCN(S(=O)(=O)c2ccc(Cl)s2)C1 (stereo not drawn),0,
O=S(=O)(c1ccc(SCc2c(F)cccc2Cl)nc1)N1CCCC1,-1,
CCOC(=O)CC1(NC(=O)C2CCC(=O)N(CCc3ccccc3)C2)CCCCC1 (stereo not drawn),14*,HuH7 TTR inh=-12;TTR up confirm=1
O=C1CN(C(=O)c2ccccn2)c2ccccc2N1,0,
O=C(NCCc1ccc(Cl)cc1)c1ccc2nc[nH]c2c1,1,
CCCCCCNC(=O)CCNC(=O)c1cc(OC)c(OC)c(OC)c1,-1,
CCCC/C(C)=N/NC(=O)c1cn(-c2ccccc2)nc1-c1ccccc1,-1,
